Bioassay records from PubChem BioAssay.
Only some compounds are listed: those with a hit (about 5.9% of all), similar ones and a draw of the others.
Rtt109 Vps75 – inhibitors of Candida albicans Rtt109/Vps75 histone acetyltransferase; 330,000 compounds, 0.16% hits; purified Rtt109/Vps75, ThioGlo CoA-SH fluorescence, 4 h; Q5AAJ8; AID 540336; inhibition, % at 34.9 µM;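 active = inhibition of at least 50% in every replicate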
LANA-H2B inh – blocks KSHV LANA binding to histone H2A/H2B; cell-free LANA-H2A/H2B peptide, fluorescence polarization; inhibition, % (test concentration not listed); 320,000 compounds, 0.6% hits; in the data active = inhibition mostly above about 10%, no sharp cut-off; inactive = mostly below about 6.7%
PRMT1 inh – inhibitors of human PRMT1; 370,000 compounds, 1.3% hits; AID 652257; Q99873; recombinant PRMT1, activity-based probe fluorescence polarization; inhibition, % at 2.79 µM;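 active = inhibition above about 21% made by adding two undisclosed values, limit read from the data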
Target sequence (Q99873 whole entry, looked up): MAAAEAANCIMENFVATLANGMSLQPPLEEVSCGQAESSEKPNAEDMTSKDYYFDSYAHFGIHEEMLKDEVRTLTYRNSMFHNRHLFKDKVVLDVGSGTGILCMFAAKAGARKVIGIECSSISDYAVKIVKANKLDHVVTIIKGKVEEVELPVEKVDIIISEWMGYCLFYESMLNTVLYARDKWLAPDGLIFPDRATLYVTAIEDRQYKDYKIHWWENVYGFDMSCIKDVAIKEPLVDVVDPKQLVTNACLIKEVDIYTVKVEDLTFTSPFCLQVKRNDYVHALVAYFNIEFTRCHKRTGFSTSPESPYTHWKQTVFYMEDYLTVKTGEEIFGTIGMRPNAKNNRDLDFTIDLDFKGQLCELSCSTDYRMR
ABHD5-PLIN5 inh – inhibitors of human ABHD5-perilipin-5 interaction; Split G. princeps luciferase complementation, luminescence, 4 h; inhibition, % at 4 µM; 360,000 compounds, 0.78% hits;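 active = inhibition above the mean inhibition across every tested compound plus 3 SD, cut at about 22% in these data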;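 also: 0% = DMSO only wells and the 100% control is not disclosed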
rCAG binder – binds r(CAG) RNA repeats; r(CAG) RNA repeat, TO-PRO-1 dye displacement fluorescence; inhibition, % at 3 µM; 370,000 compounds, 1.3% hits; AID 651821;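 active = inhibition above the plate cutoff, the mean of all test compounds on that plate plus 3 SD, cut at about 35% in these data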;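 also: 0% = DMSO alone and 100% = 100 µM mitoxantrone as full dye displacement; higher means more dye released from RNA so lower well fluorescence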
ALR H2O2 inh – human ALR oxidase inhibition via reduced H2O2 | 290,000 compounds, 3.8% hits | inhibition, % (test concentration not listed) | purified ALR, DTT oxidation, H2O2 HRP-luminol luminescence | AID 485317;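 active = mean replicate inhibition above about 79%, with every replicate also reaching it, limit read from the data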
PRMT1 confirm – PRMT1 (human) inhibition, FP confirmation | 3,300 compounds, 42% hits | shares compounds with PRMT1 inh | recombinant His-PRMT1, activity-based probe fluorescence polarization | inhibition, % at 2.79 µM | AID 687036;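 active = mean inhibition across replicates above the hit cutoff derived for the earlier primary screen, cut at about 22% in these data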
* marks the source's active call; other numbers are inactive results; . = no result given.

SMILES	Rtt109 Vps75	LANA-H2B inh	PRMT1 inh	ABHD5-PLIN5 inh	rCAG binder	ALR H2O2 inh	PRMT1 confirm
CCN(Cc1ccccc1)C(=O)CCCN1C(=O)COc2ccc(C)cc21	.	.	-2	.	-2	.	.
COc1ccc(C2C(C(=O)c3cccs3)=C(O)C(=O)N2c2nncs2)cc1 (stereo not drawn)	6	30*	75*	-1	-122	8	99*
CC(=O)Nc1sc2c(c1-c1nc3ccccc3s1)CNC2	.	.	27*	.	.	.	15
C=CCN1C(=O)[C@@H](CC(=O)N2CCC(c3ccccc3)CC2)[C@]2(C(=O)OCC)CCCCC/C=C/12	.	.	-4	.	2	.	.
Cc1ccc(NC(=O)CC2SC(=O)NC2=O)cc1 (stereo not drawn)	7	5	56*	-15	15	63	76*
CCOC(=O)N1CCN(C(=O)C[C@H]2C[C@@]3(C(=O)OC)C(=C[C@H](C(C)(C)C)O[C@@H]3C)N(CCc3ccc(OC)c(OC)c3)C2=O)CC1	.	.	0	.	3	.	.
Nc1nc(=O)c2ccccc2s1	5	.	36*	-15	1	.	25*
CCC1(O)C(=O)OCc2c1cc1n(c2=O)Cc2cc3cc(O)ccc3nc2-1 (stereo not drawn)	-46	.	28*	4	-63	.	31*
O=C(Nc1ccc2c(c1)OCO2)c1ccc2sc([C@H]3C[C@H](O)[C@@H](CO)O3)nc2c1	.	.	1	7	3	.	.
CN1CCc2nc(SCC(=O)Nc3cccc(F)c3)c(C#N)c(-c3cccs3)c2C1	-35	-1	65*	7	19	.	23*
Cc1ccc(C(=O)CCS(=O)(=O)c2ccc(F)cc2)cc1	-3	-2	29*	2	-5	15	26*
CC(C)c1ccc(N2C(=O)/C(=C/N(C)C)SC2=S)cc1	0	1	26*	-5	27	-15	20
CCOC(=O)c1c(C)oc2c(CC(=O)c3ccccc3)c(Cl)c(O)c(O)c12	58*	-2	27*	8	9	9	4
CCc1nc2ccc(C(=O)N(C)C(C)C)cn2c1N(CC)Cc1cccc(Br)c1	.	.	-2	12	-2	.	.
C[C@@H](NC(=O)[C@@H]1CCCN1C(=O)[C@@H]1CCCN1C(=O)c1ccccc1)c1ccccc1	.	.	4	1	3	.	.
CCCn1nnnc1NCc1ccc(F)cc1	0	-8	-2	-1	-1	-3	.
CN(C)c1ccc(NC(=S)NC(=O)/C=C/c2ccco2)cc1	-3	3	27*	-7	3	12	0
Cc1cc(SCNC(=O)c2ccccc2)ncn1	5	-2	71*	-12	0	94*	7
Cc1ccc(SCC(=O)N=C2NC(=O)CS2)cc1	9	0	52*	-5	3	4	3
